Inconclusive results are not listed. Calls of active or inactive are those of the source. Unless noted, calls come from the whole dose curve.
Tests used:
[1] = qHTS assay to identify small molecule antagonists of the sonic hedgehog signaling (Shh) pathway (AID 1259369); note: nearly all actives have a fitted effect of over 45% in size
Summary of the method: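 3T3Gli1-Luc, conditioned-medium-stimulated, 24hr cpd, 37C/5% CO2; Gli1-driven firefly Luc luminescence after 30min RT with luciferase reagent. Cells plated 4hr before cpd.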

[2] = molecular target: Estrogen receptor beta (Homo sapiens) (UniProt Q92731); experiment: qHTS assay to identify small molecule agonists of the estrogen receptor beta (ER-beta) signaling pathway (AID 1259377; active = well fitted activation curve with a large enough effect in the signal ratio in the repeat runs, not every such curve was filed as active; the % refers to the signal ratio; note: potency is the fitted concentration of half-maximal effect)
Summary of the method: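 ER-beta-UAS-bla HEK293T (GripTite) cells carrying a UAS-driven beta-lactamase reporter, in medium with 2% charcoal-stripped FBS, were exposed to compounds for 16 hr at 37C; LiveBLAzer B/G FRET substrate was then added and fluorescence read after 2 hours at room temperature.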

[3] = molecular target: Estrogen receptor beta (Homo sapiens) (UniProt Q92731); experiment: qHTS assay to identify small molecule antagonists of the estrogen receptor beta (ER-beta) signaling pathway (AID 1259378; active = well fitted inhibition curve with a large enough effect in the signal ratio in the repeat runs, not every such curve was filed as active; the % refers to the signal ratio)
Summary of the method: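 ER-beta-UAS-bla HEK293T (GripTite) cells in 2% charcoal-stripped FBS medium were preincubated 6 hr at 37C, dosed with compound, then stimulated with 1 nM E2 (final) for 16 hr; beta-lactamase reporter read by B/G FRET fluorescence after 2 hr substrate loading.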

[4] = qHTS assay to identify small molecule agonists of the androgen receptor (AR) signaling pathway in the presence of an antagonist - cell viability counter screen (AID 1259379; active = well fitted curve in the direction sought with a large enough effect in the repeat runs; an effect the other way counts as inactive or inconclusive; note: nearly all actives have a fitted effect of over 25% in size; note: potency is the fitted concentration of half-maximal effect;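 for activity change, negative = cytotoxicity: MDA-kb2 human breast cancer cells carrying an MMTV luciferase reporter; series mostly up to about 92 µM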)
Summary of the method: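 Cells: MDA-kb2 (MMTV-luc, AR and GR elements), 3,000/well, 5 hr settle. Added: nilutamide 3.0uM final, then compounds (15 conc.). Incubation: 16 hr, 37C, no CO2. Read-out: CellTiter-Fluor, 1 hr, fluorescence.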

[5] = qHTS assay to identify small molecule agonists of the estrogen receptor beta (ER-beta) signaling pathway - cell viability counter screen (AID 1259380; active = well fitted curve in the direction sought with a large enough effect in the repeat runs; an effect the other way counts as inactive or inconclusive; note: nearly all actives have a fitted effect of over 30% in size; note: potency is the fitted concentration of half-maximal effect)
Summary of the method: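 HEK293T ER-beta-UAS-bla; 2% CS-FBS; 6 hr pre-plate, 16 hr cpd at 37C/5% CO2; LiveBLAzer read first, then CellTiter-Glo 30 min RT, luminescence.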

[6] = qHTS assay to identify small molecule antagonists of the estrogen receptor beta (ER-beta) signaling pathway - cell viability counter screen (AID 1259382; active = well fitted curve in the direction sought with a large enough effect in the repeat runs; an effect the other way counts as inactive or inconclusive; note: series mostly up to about 92 µM; nearly all actives have a fitted effect of over 55% in size)
Summary of the method: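 Cells: ER-beta-UAS-bla HEK293T, 2,000/well, 2% CS-FBS, 6 hr settle. Cpd + E2 (1nM final), 16 hr, 37C/5% CO2. Bla FRET substrate 2 hr RT, then CellTiter-Glo 30 min RT, luminescence.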

[7] = qHTS assay to identify small molecule agonists or antagonists of the thyroid stimulating hormone receptor (TSHR) signaling pathway - wild type cell line counter screen (AID 1259384)
Summary of the method: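 Wild-type HEK293 cells were plated 18 h at 37 C/5% CO2, pin-dosed with compound plus Ro20-1724 medium, held 30 min at room temperature, then given cAMP-d2 and anti-cAMP-cryptate; fluorescence was read after 1 h. Fifteen concentrations, triplicate.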

[8] = molecular target: Thyrotropin receptor (Homo sapiens) (UniProt P16473); experiment: qHTS assay to identify small molecule antagonists of the thyroid stimulating hormone receptor (TSHR) signaling pathway (AID 1259385); note: nearly all actives have a fitted effect of over 20% in size
Summary of the method: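 TSHR-HEK293 cells were plated and held 18 h at 37C/5% CO2, then given compound plus Ro20-1724 and stimulated with TSH at 1.5 ng/mL final. After 30 min at room temperature, cAMP was detected with cAMP-d2/anti-cAMP-cryptate (1 h) by fluorescence.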

[9] = molecular target: Androgen receptor (Homo sapiens) (UniProt P10275); experiment: qHTS assay to identify small molecule agonists of the androgen receptor (AR) signaling pathway in the presence of an antagonist (AID 1259381); note: nearly all actives have a fitted effect of over 15% in size
Summary of the method: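 MDA-kb2 cells, 3,000/well, rested 5hr at 37C/0% CO2 → nilutamide 3.0uM final or buffer → compounds, 15 conc. → 16hr at 37C → ONE-Glo, 30min RT → luminescence.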

[10] = molecular target: Estrogen receptor (Homo sapiens) (UniProt P03372); experiment: qHTS assay to identify small molecule agonists of the estrogen receptor alpha (ER-alpha) signaling pathway in the presence of an antagonist (AID 1259383); note: top concentration of the series differs between compounds; nearly all actives have a fitted effect of over 15% in size
Summary of the method: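 VM7Luc4E2, endog. ER-alpha + 4×ERE-luc; charcoal-stripped FBS, phenol red-free, 5 d; 24hr plating; +10.0nM ICI-182,780 (final); cpds 15 conc, 22hr, 37C/5% CO2; ONE-Glo luminescence.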
% is set by controls: 0 for no effect and ±100 for the full control effect.

Sequence of Estrogen receptor beta (Homo sapiens) (Q92731 whole entry, looked up): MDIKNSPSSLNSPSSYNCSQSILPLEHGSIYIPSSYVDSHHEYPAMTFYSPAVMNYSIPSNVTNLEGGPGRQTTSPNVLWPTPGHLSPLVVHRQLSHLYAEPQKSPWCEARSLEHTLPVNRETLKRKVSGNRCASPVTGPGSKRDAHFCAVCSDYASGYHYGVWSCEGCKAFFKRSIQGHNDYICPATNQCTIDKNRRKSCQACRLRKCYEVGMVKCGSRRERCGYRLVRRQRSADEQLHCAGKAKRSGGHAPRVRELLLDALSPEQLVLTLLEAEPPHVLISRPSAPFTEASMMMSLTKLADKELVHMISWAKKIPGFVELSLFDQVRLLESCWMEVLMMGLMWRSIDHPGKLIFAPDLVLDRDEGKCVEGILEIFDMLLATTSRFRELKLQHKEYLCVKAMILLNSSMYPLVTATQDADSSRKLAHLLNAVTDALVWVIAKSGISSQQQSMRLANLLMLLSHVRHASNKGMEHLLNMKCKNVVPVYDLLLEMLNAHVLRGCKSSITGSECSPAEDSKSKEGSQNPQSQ
Sequence of Estrogen receptor (Homo sapiens) (P03372 whole entry, looked up): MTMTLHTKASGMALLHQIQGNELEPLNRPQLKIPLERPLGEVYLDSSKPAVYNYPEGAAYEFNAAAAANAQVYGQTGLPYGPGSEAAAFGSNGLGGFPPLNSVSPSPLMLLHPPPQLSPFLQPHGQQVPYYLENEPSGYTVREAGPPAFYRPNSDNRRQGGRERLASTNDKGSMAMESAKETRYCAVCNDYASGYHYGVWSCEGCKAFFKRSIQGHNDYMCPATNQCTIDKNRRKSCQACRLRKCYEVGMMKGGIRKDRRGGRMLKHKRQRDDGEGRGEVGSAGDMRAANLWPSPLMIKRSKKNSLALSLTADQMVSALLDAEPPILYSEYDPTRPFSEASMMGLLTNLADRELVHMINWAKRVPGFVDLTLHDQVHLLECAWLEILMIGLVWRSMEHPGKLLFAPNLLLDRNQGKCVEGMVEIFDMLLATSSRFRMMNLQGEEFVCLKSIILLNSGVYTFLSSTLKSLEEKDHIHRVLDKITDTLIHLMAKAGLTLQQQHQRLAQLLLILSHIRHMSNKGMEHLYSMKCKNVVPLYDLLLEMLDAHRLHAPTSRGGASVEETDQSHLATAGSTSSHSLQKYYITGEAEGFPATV
Sequence of Androgen receptor (Homo sapiens) (P10275 whole entry, looked up): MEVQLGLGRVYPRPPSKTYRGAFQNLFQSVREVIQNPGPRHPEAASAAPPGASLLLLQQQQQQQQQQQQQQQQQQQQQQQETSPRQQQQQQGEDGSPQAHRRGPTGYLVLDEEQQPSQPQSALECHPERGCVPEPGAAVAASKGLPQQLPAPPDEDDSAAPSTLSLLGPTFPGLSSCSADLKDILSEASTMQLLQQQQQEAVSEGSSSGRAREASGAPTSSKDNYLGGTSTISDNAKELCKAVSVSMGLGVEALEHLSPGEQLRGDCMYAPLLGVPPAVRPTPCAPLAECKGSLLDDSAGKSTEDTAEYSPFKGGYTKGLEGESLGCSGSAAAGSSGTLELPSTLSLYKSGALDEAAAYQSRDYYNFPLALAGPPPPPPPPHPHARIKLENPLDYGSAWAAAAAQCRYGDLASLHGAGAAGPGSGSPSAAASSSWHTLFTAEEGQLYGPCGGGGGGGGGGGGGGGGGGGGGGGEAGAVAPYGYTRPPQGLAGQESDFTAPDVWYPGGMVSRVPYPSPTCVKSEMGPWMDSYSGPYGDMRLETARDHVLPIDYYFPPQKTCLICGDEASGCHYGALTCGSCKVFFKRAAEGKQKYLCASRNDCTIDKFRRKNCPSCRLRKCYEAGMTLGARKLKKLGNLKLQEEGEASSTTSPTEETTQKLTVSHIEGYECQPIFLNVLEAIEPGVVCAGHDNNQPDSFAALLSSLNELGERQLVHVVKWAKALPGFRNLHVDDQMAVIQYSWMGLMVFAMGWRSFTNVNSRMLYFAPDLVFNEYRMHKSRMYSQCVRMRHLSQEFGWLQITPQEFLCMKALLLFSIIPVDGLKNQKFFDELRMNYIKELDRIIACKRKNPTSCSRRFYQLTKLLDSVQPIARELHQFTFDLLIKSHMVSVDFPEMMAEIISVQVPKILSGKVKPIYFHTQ
Sequence of Thyrotropin receptor (Homo sapiens) (P16473 whole entry, looked up): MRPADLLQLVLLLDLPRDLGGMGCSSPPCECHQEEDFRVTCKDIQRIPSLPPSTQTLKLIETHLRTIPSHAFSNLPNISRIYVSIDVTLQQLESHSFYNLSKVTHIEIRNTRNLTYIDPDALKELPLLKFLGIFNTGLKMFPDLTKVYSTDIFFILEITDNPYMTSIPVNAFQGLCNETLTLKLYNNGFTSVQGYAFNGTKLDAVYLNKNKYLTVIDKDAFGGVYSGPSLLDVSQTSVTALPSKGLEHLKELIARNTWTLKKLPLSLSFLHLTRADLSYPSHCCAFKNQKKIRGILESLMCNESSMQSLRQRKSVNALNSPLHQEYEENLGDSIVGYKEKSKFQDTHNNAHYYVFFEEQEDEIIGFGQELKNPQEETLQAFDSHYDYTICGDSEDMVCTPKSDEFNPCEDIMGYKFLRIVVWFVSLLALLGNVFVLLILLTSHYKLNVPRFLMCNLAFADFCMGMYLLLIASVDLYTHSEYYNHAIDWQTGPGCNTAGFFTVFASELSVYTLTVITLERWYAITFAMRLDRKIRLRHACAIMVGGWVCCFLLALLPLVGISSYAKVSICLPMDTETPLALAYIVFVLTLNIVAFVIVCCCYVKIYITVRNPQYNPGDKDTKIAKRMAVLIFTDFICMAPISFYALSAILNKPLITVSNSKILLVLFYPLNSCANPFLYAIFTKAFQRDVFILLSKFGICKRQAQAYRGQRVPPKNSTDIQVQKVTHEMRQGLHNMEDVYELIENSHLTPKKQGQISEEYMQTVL

CC(=O)OCC1=C(C(=O)O)N2C(=O)[C@@H](N)[C@H]2SC1
inactive: activity change, negative = inhibition [1] 1.15% [at 19 µM] | activation [2] -0.931% [at 19 µM] | activity, negative = inhibition [3] 21.8% [at 19 µM] | activity change, negative = cytotoxicity [4] 4.78% [at 19 µM] | activity change, negative = cytotoxicity [5] 0.632% [at 19 µM] | activity change, negative = cytotoxicity [6] -2.02% [at 19 µM] | cAMP activity change [7] 4.85% [at 18.9 µM] | activity change, negative = inhibition [8] 1.01% [at 19 µM]

CC(C)[C@]12CC(=O)[C@H](C)[C@H]1C2
inactive: Potency [1] | Potency [2] | outcome [3] | Potency [4] | Potency [5] | Potency [6] | outcome [7]

N[C@@H]1C[C@H]1c1ccccc1
inactive: Potency [1] | Potency [2] | outcome [3] | Potency [4] | Potency [5] | Potency [9] | Potency [6] | Potency [10] | outcome [7] | outcome [8]

C=CC(=O)OCCN(C)C
inactive: Potency [1] | Potency [2] | outcome [3] | Potency [4] | Potency [5] | Potency [6]

COC[C@@H](NC(C)=O)C(=O)NCc1ccccc1
inactive: Potency [1] | Potency [2] | outcome [3] | Potency [4] | Potency [5] | Potency [9] | Potency [6] | outcome [7] | outcome [8]

C=C(C)[C@H]1CN[C@H](C(=O)O)[C@H]1CC(=O)O
inactive: Potency [1] | Potency [2] | outcome [3] | Potency [4] | Potency [5] | Potency [6] | outcome [7] | outcome [8]

CCOC(=O)CCl
inactive: Potency [1] | Potency [2] | outcome [3] | Potency [4] | Potency [5] | Potency [6] | Potency [10] | outcome [7] | outcome [8]

NC(=O)OCCCc1ccccc1
inactive: Potency [1] | Potency [2] | outcome [3] | Potency [4] | Potency [5] | Potency [10] | outcome [7] | outcome [8]

CCCOC(=O)c1cncn1C(C)c1ccccc1 (stereo not given)
inactive: Potency [1] | Potency [2] | outcome [3] | Potency [4] | Potency [9] | Potency [6] | outcome [7] | outcome [8]

CCC(C)C(C)(COC(N)=O)COC(N)=O (stereo not given)
inactive: Potency [1] | Potency [2] | Potency [4] | Potency [5] | Potency [6] | Potency [10] | outcome [7] | outcome [8]

O=C(O)C(Cl)Br (stereo not given)
inactive: Potency [1] | Potency [2] | outcome [3] | Potency [4] | Potency [6] | outcome [7]

CCC1(CC)C(=O)C=CNC1=O
inactive: Potency [1] | Potency [2] | Potency [4] | Potency [5] | Potency [6] | Potency [10] | outcome [7] | outcome [8]

C#CC(C)(C)O
inactive: Potency [1] | Potency [2] | Potency [4] | Potency [5] | Potency [6]

NC(=O)CS(=O)C(c1ccccc1)c1ccccc1 (stereo not given)
inactive: Potency [1] | Potency [2] | outcome [3] | Potency [4] | Potency [6] | outcome [7] | outcome [8]

CCc1cc(OC)c(C[C@H](C)N)cc1OC
active: Potency [5] 71.5 µM
inactive: Potency [1] | Potency [2] | outcome [3] | outcome [7] | outcome [8]

N[C@@H](Cc1ccc(Oc2cc(I)c(O)c(I)c2)c(I)c1)C(=O)O
inactive: Potency [1] | Potency [2] | Potency [4] | Potency [5] | Potency [6]

Cc1ccc(S(=O)(=O)N[C@@H](CCCCN)C(=O)CCl)cc1
inactive: Potency [1] | Potency [2] | Potency [4] | Potency [5] | Potency [9] | Potency [6] | Potency [10] | outcome [7] | outcome [8]

C[N+]1(C)CCCCC1
inactive: Potency [1] | Potency [2] | outcome [3] | Potency [4] | Potency [9] | Potency [6] | outcome [7] | outcome [8]

c1cncc([C@@H]2CCCCN2)c1
inactive: Potency [1] | Potency [2] | Potency [4] | Potency [5] | Potency [6] | Potency [10] | outcome [7] | outcome [8]

O=C(Cl)C(Cl)Cl
inactive: Potency [1] | Potency [2] | outcome [3] | Potency [4] | Potency [6] | Potency [10] | outcome [7] | outcome [8]

O=C(Cl)OCc1ccccc1
inactive: Potency [1] | Potency [2] | Potency [4] | Potency [5] | Potency [6] | Potency [10] | outcome [7] | outcome [8]

CCOC1Oc2ccc(OS(C)(=O)=O)cc2C1(C)C (stereo not given)
inactive: Potency [1] | Potency [2] | Potency [5] | Potency [9] | Potency [10] | outcome [7] | outcome [8]
active: Potency [4] 68 µM

CC(C)(N)Cc1ccccc1Cl
inactive: Potency [1] | Potency [2] | outcome [3] | Potency [4] | Potency [9] | Potency [6] | Potency [10] | outcome [7] | outcome [8]

CC(C)(C1CCC(O)CC1)C1CCC(O)CC1 (stereo not given)
active: Potency [2] 21.7 µM
inactive: Potency [1] | Potency [4] | Potency [5] | Potency [6] | Potency [10]

O=C(Cl)CCl
inactive: Potency [1] | Potency [2] | Potency [4] | Potency [5] | Potency [6] | Potency [10] | outcome [7] | outcome [8]

CCN(CC)C1CCCCC1
inactive: Potency [1] | Potency [2] | outcome [3] | Potency [4] | Potency [9] | Potency [6]

CCOC(=O)c1ncn2c1CN(C)C(=O)c1c(I)cccc1-2
inactive: Potency [1] | Potency [2] | Potency [4] | Potency [5] | Potency [6] | Potency [10] | outcome [7] | outcome [8]

CCN(CCO)CCn1c(Cc2ccccc2)nc2c1c(=O)n(C)c(=O)n2C
inactive: Potency [1] | Potency [2] | Potency [4] | Potency [5] | Potency [6] | Potency [10] | outcome [7]

CCC1(c2ccccc2)CCC(=O)NC1=O (stereo not given)
inactive: Potency [1] | Potency [2] | Potency [4] | Potency [5] | Potency [9] | Potency [6] | Potency [10] | outcome [7] | outcome [8]

From PubChem BioAssay (Tox21)
